Data as given in PubChem BioAssay (NCI).
“And” between values parts separate entries of the source, which are not always exact repeats. Equal values may be shown once. This is part of a sample that, as a whole, favours compounds with a hit. Of some 83,000 tested, about 20% had one in any assay.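 Compound tested at a single concentration for 48 hours in 96-well plates; a percent growth value below 10 was scored as active.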 The source made the active and inactive calls.

How the values were obtained:
Assay in all cases: NCI-60 one-dose screen, 48 h (100 = growth as untreated, 0 = no growth, -100 = all killed)
Details in all cases: 10 µM unless noted
HCT-15 colon = test system: HCT-15 colon
HT29 colon = test system: HT29 colon
SNB-75 CNS = test system: SNB-75 CNS
SNB-19 CNS = test system: SNB-19 CNS
U251 CNS = test system: U251 CNS
PC-3 prostate = test system: PC-3 prostate
SK-MEL-5 melanoma = test system: SK-MEL-5 melanoma
UACC-62 melanoma = test system: UACC-62 melanoma
LOX IMVI melanoma = test system: LOX IMVI melanoma
SK-MEL-28 melanoma = test system: SK-MEL-28 melanoma
SK-MEL-2 melanoma = test system: SK-MEL-2 melanoma
EKVX NSCLC = test system: EKVX NSCLC
SN12C renal = test system: SN12C renal
UO-31 renal = test system: UO-31 renal
TK-10 renal = test system: TK-10 renal
ACHN renal = test system: ACHN renal
CAKI-1 renal = test system: CAKI-1 renal
A498 renal = test system: A498 renal
CCRF-CEM leukemia = test system: CCRF-CEM leukemia
MOLT-4 leukemia = test system: MOLT-4 leukemia

Structure (SMILES) | growth (HCT-15 colon) | growth (HT29 colon) | growth (SNB-75 CNS) | growth (SNB-19 CNS) | growth (U251 CNS) | growth (PC-3 prostate) | growth (SK-MEL-5 melanoma) | growth (UACC-62 melanoma) | growth (LOX IMVI melanoma) | growth (SK-MEL-28 melanoma) | growth (SK-MEL-2 melanoma) | growth (EKVX NSCLC) | growth (SN12C renal) | growth (UO-31 renal) | growth (TK-10 renal) | growth (ACHN renal) | growth (CAKI-1 renal) | growth (A498 renal) | growth (CCRF-CEM leukemia) | growth (MOLT-4 leukemia)
O=C(Nc1ccc(Br)cc1)c1cc(Br)ccc1O | 15.2% (inactive) and 15.6% (inactive) | 92.1% (inactive) and 36.7% (inactive) | -10.1% (active) and 49.2% (inactive) | 22.1% (inactive) and 23.1% (inactive) | 15.4% (inactive) and 10.2% (inactive) | 5.68% (active) and 3.31% (active) | -65.5% (active) and -83.1% (active) | 3.77% (active) and -27.9% (active) | 2.39% (active) and 8.77% (active) | 27% (inactive) and 16.4% (inactive) | -30.5% (active) and 13.2% (inactive) | 11% (inactive) and 13.6% (inactive) | 6.5% (active) and -10.3% (active) | -12.3% (active) and 0.207% (active) | 9.29% (active) and 1.36% (active) | 9.36% (active) and -2.71% (active) | 5.39% (active) and 10.4% (inactive) | -12.7% (active) and -34.6% (active) | 23.4% (inactive) and 3.66% (active) | 17.4% (inactive) and -33.2% (active)
CN1CCN(C2CCN(C(=O)Nc3cc(Oc4ccc(NC(=O)C5(C(=O)Nc6ccc(F)cc6)CC5)c(F)c4)ccn3)CC2)CC1 | -14.8% (active) and 93.5% (inactive) | -60.3% (active) and 46.5% (inactive) | -77.5% (active) and 77.2% (inactive) | 3.95% (active) and 115% (inactive) | -86.3% (active) and 98.1% (inactive) | -12.3% (active) and 86.1% (inactive) | -98% (active) and 80.1% (inactive) | -78% (active) and 70.7% (inactive) | -88.3% (active) and 93.1% (inactive) | -91.6% (active) and 94.3% (inactive) | 81.3% (inactive) | 3.24% (active) and 99.4% (inactive) | -55.1% (active) and 50.6% (inactive) | -61.7% (active) and 92.4% (inactive) | -47.9% (active) and 98.4% (inactive) | -3.96% (active) and 53.5% (inactive) | -34.8% (active) and 44.8% (inactive) | -68.6% (active) and 92.8% (inactive) | 0.274% (active) and 101% (inactive) | -10.9% (active) and 86.6% (inactive)
CN(C)c1ccc2nc3ccc(N)cc3[n+](-c3ccccc3)c2c1 | 90.7% (inactive) and 18.7% (inactive) | 32.5% (inactive) and 24.4% (inactive) | 18.6% (inactive) and 52.4% (inactive) | 12.3% (inactive) and 21.1% (inactive) | 16% (inactive) and 3.13% (active) | 22.2% (inactive) and 7.58% (active) | -5.68% (active) and -77.7% (active) | 17% (inactive) and 13.4% (inactive) | 28% (inactive) and 6.03% (active) | 37.6% (inactive) and 30.9% (inactive) | 58.2% (inactive) | 27.8% (inactive) and 12.6% (inactive) | 6.72% (active) and -36.4% (active) | 62.1% (inactive) and 31% (inactive) | 20.6% (inactive) | 73.5% (inactive) and 30.8% (inactive) | 94.2% (inactive) and -40.5% (active) | 67.5% (inactive) and 41.8% (inactive) | 24.6% (inactive) and 13.7% (inactive) | 23% (inactive) and 0.316% (active)
COc1cc2nc(N3CCN(C(=O)C4COc5ccccc5O4)CC3)nc(N)c2cc1OC (stereo unspecified) | 108% (inactive) and 97.5% (inactive) and 105% (inactive) | 71.4% (inactive) and 93.9% (inactive) | 71.3% (inactive) and 76.9% (inactive) and 92.7% (inactive) | 99.7% (inactive) and 96% (inactive) and 101% (inactive) | 91.8% (inactive) and 86.8% (inactive) and 99.1% (inactive) | 91.7% (inactive) and 93.1% (inactive) and 110% (inactive) | 92.2% (inactive) and 86.6% (inactive) and 101% (inactive) | 102% (inactive) and 101% (inactive) and 103% (inactive) | 88% (inactive) and 94.2% (inactive) and 98.7% (inactive) | 99.9% (inactive) and 102% (inactive) and 107% (inactive) | 112% (inactive) and 93.8% (inactive) | 97.5% (inactive) | 88.1% (inactive) and 83% (inactive) and 99.7% (inactive) | 94.5% (inactive) and 98.7% (inactive) and 85% (inactive) | 86.4% (inactive) and 88.4% (inactive) | – | 103% (inactive) and 82.2% (inactive) and 87.4% (inactive) | 105% (inactive) and 94.2% (inactive) and 101% (inactive) | 74.9% (inactive) and 89.6% (inactive) and 97.8% (inactive) | 91.1% (inactive) and 66.1% (inactive) and 94.4% (inactive)
Cc1cccc(/C=C\C(=O)c2ccc(Cl)cc2)c1 | 89.5% (inactive) and 96.6% (inactive) | 84.1% (inactive) and 90.9% (inactive) | 98.9% (inactive) and 115% (inactive) | 91.6% (inactive) and 101% (inactive) | 80.3% (inactive) and 98.9% (inactive) | 89.6% (inactive) and 83.7% (inactive) | 108% (inactive) and 94.8% (inactive) | 96.8% (inactive) and 103% (inactive) | 89.2% (inactive) and 91.6% (inactive) | 106% (inactive) and 111% (inactive) | 94.9% (inactive) and 100% (inactive) | 91.1% (inactive) and 94.3% (inactive) | – | 68.3% (inactive) and 86.1% (inactive) | 75.5% (inactive) and 85.3% (inactive) | 102% (inactive) and 105% (inactive) | 90.1% (inactive) and 85.1% (inactive) | 78.9% (inactive) and 54.4% (inactive) | 84.3% (inactive) and 68.8% (inactive) | 90.2% (inactive) and 55% (inactive)
Oc1ccc(/C=C/c2ccccc2)cc1 | 67.1% (inactive) and 68.2% (inactive) | 104% (inactive) and 84.8% (inactive) | 68.7% (inactive) and 83.4% (inactive) | 84.1% (inactive) and 91.2% (inactive) | 67.7% (inactive) and 53.5% (inactive) | 70% (inactive) and 43.8% (inactive) | 56.1% (inactive) and 55.7% (inactive) | 56.3% (inactive) and 53.4% (inactive) | 55.6% (inactive) and 68.9% (inactive) | 97.5% (inactive) and 99.8% (inactive) | 98.4% (inactive) and 98.8% (inactive) | 76.9% (inactive) and 108% (inactive) | – | 17.8% (inactive) and 11.6% (inactive) | 92.9% (inactive) and 65.1% (inactive) | 17.3% (inactive) and 16.2% (inactive) | 6.76% (active) | 83.1% (inactive) and 59.4% (inactive) | 33.5% (inactive) and 33.3% (inactive) | 61.6% (inactive) and 47.5% (inactive)
Oc1nc(NCCc2ccccc2)sc1/C=C1\C=Nc2ncccc21 | 33.5% (inactive) and 36.5% (inactive) | 27.8% (inactive) and 30.6% (inactive) | -13.3% (active) and -10.9% (active) | 12.1% (inactive) | 7.63% (active) and 15.8% (inactive) | 19.2% (inactive) and 25.9% (inactive) | -0.16% (active) and 14.5% (inactive) | -1.3% (active) and -1.44% (active) | 8.25% (active) and 16.3% (inactive) | 0.815% (active) and 16% (inactive) | -4.61% (active) and 28.8% (inactive) | 40.9% (inactive) and 46% (inactive) | – | 36.6% (inactive) and 25.2% (inactive) | 18.8% (inactive) and 34.2% (inactive) | -12% (active) and 16% (inactive) | 54.8% (inactive) and 37.4% (inactive) | -21.3% (active) and -7.55% (active) | 5.53% (active) and 9.93% (active) | 8.59% (active) and 11.4% (inactive)
